Test [1] can be described thus: HPAF-II 24hr Apoptosis Induction qHTS against the NCATS CANVASS Library (AID 1347356). The method in brief:
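500 HPAF-II cells/well; compounds in 11-pnt qHTS; 24 h, 37 C/5% CO2; Caspase-Glo 3/7 added, 15 min RT dark; luminescence read. Doxorubicin control.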

The nature of test [2]: HEK293 18hr Apoptosis Induction qHTS against the NCATS CANVASS Library (AID 1347357). Summed up: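 Caspase-Glo 3/7 luminescence (15 min, room temperature) measured apoptosis after an 18-hour, 37 degrees C exposure of HEK293 cells (500 cells/well) to compounds in 11 points.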
The nature of test [3]: HEK293 24hr Apoptosis Induction qHTS against the NCATS CANVASS Library (AID 1347359). The method in brief: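 HEK293 cells (500/well, DMEM + 10% FBS) were exposed to compounds in an 11-point series for 24 hours at 37 degrees C, then caspase-3/7 activity was read by Caspase-Glo DEVD luciferase luminescence after 15 min.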
Test [4] can be described thus: HPAF-II 18hr Apoptosis Induction qHTS against the NCATS CANVASS Library (AID 1347360). The method in brief: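 Caspase-3/7 activation was measured with luminescent Caspase-Glo 3/7 reagent (15 min, RT) in HPAF-II cancer cells (500 cells/well). Before detection, cells had been treated for 18 h at 37 C with compounds (11 points).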
The subject of test [5] is NAD(P)H diaphorase (Clostridium kluyveri). The experiment in a line: Diaphorse counterscreen qHTS: Assay Interference Panel against the NCATS CANVASS Library (AID 1347362). The method in brief: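 Clostridium kluyveri diaphorase in PBS with 0.01% Tween-20 was preincubated 15 min at room temperature in the dark with compounds (11-point series). Resorufin fluorescence (ex 525/20, em 598/25) was read 5 min after adding resazurin/NADH.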

The target in test [6] is Luciferin 4-monooxygenase (Photinus pyralis) (UniProt P08659). Description: Firefly luciferase counterscreen qHTS: Assay Interference Panel against the NCATS CANVASS Library (AID 1347363). Further: series mostly up to about 57 µM. Summed up:
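Purified P. pyralis luciferase was added to compounds (11-point series) preincubated 15 min at room temperature with substrate containing 0.013 mM D-luciferin and 0.013 mM ATP; luminescence was read after 5 min.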

Test [7] can be described thus: KB-3-1 Cancer Cell Toxicity qHTS against the NCATS CANVASS Library (AID 1347366). Further: nearly all actives have a fitted effect of over 75% in size. The method in brief: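 CellTiter-Glo luminescence measured viability after 72 h at 37C. KB-3-1 cells were seeded at 500 per well in DMEM/10% FBS.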
Test [8] can be described thus: qHTS for ATAD5 Agonist screened against the NCATS CANVASS Library (AID 1347367).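 Further: luciferase reporter driven by ATAD5 which rises upon DNA damage.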 The method in brief:
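Genotoxicity via ATAD5-luciferase luminescence after 16 h compound exposure (11-point series) at 37C in HEK293T-ATAD5 cells. CellTiter-Fluor viability read precedes the luminescence read; MMS serves as positive control.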

Test [9] can be described thus: MCF7 Cancer Cell Toxicity qHTS against the NCATS CANVASS Library (AID 1347369). Summed up:
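Cytotoxicity was measured as CellTiterGlo luminescence (ATP) after 72 h at 37 °C. The cells were MCF7 at 500 per well, with an 11-point compound concentration series.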

A short description of test [10]: qHTS for ATAD5 Antagonist screened against the NCATS CANVASS Library (AID 1347370).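 Further: HEK293T cells carrying an ATAD5 luciferase reporter co-treated with 10 µM 5-fluorouridine; series mostly up to about 46 µM; nearly all actives have a fitted effect of over 65% in size.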 The method in brief: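 HEK293T-ATAD5 luc reporter, 2000 cells/well; 5hr attach; cpd + 10 uM 5-FUrd; 16hr 37C, 5% CO2. Readouts: CellTiter-Fluor fluorescence (1hr), then Amplite luciferase luminescence (30min RT).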
Test [11] can be described thus: J3T Cancer Cell Toxicity qHTS against the NCATS CANVASS Library (AID 1347371). The method in brief:
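Dog glioma J3T, 500 cells/well; cpd 11-pt qHTS; 72 hr, 37C/5% CO2; CellTiterGlo ATP luminescence readout.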

Test [12] deals with Nuclear receptor subfamily 1 group I member 3 (Homo sapiens) (UniProt Q14994). Description: qHTS for Constitutive Androstane Receptor (CAR) Antagonist screened against the NCATS CANVASS Library (AID 1347372).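 Further: cells stimulated with 50 nM CITCO agonist so inhibition reflects antagonism; series mostly up to about 46 µM.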 The method in brief:
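Cells were seeded and left 4hr to attach, then received compound at 11 concentrations and 50 nM CITCO. Following 24hr incubation, fluorescence viability and luciferase luminescence were read sequentially.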

Test [13] shares this target. Description: qHTS for Constitutive Androstane Receptor (CAR) Agonist screened against the NCATS CANVASS Library (AID 1347373).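 Further: every well also contained 1.5 µM PK11195 alongside the test compound.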 The method in brief:
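Luciferase read-out (ONE-Glo, 30 min RT) of CYP2B6-2.2kb promoter activity in double-stable HepG2-hCAR cells after 24hr compound exposure with 1.5uM PK11195 present; viability measured first by CellTiter-Fluor.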

Test [14] in a line: 10-beta competent E. coli microbial cell viability qHTS against the NCATS CANVASS Library (AID 1347376). Further: series mostly up to about 46 µM. The method in brief: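 Luminescence from BacTiter-Glo ATP detection served as the viability read-out; bacteria (0.2 OD) had been incubated overnight at 37C with pin-transferred compounds at 11 concentrations.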
Test [15] can be described thus: qHTS for H2AX Agonists against the NCATS CANVASS Library (AID 1347378). The method in brief:
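Phospho-H2AX (S139) in CHO-K1 lysates measured by HTRF, reported as 665/615 nm emission ratio after 24 hr antibody incubation at room temperature. Cells were first treated with a compound series for 3 hr at 37C (0.76% DMSO final).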

The nature of test [16]: qHTS for Inflammasome Signaling Inhibitors: IL-1-beta AlphaLISA screen against the NCATS CANVASS Library (AID 1347379).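 Further: human THP-1 cells primed with LPS then triggered with ATP.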 Summed up: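 THP-1, 1 hr compound pre-incubation, then LPS 250 ng/mL + ATP 1.25 mM (final); 16 hr total with compound; IL-1B AlphaLISA, ex 680/em 615 nm; 11-point qHTS, up to 57.5 uM final.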
Test [17] can be described thus: Inflammasome Signaling qHTS Counterscreen: IL-1-beta AlphaLISA counterscreen against the NCATS CANVASS Library (AID 1347381).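 Further: cell-free check with purified IL-1β in medium and no THP-1 cells; series mostly up to about 57 µM.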 Summed up:
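Here, no cellular stimulation occurs; compounds in an 11-point series meet 4 pg purified IL-1-beta directly. Bead-based AlphaLISA detection follows (1 h acceptor/antibody, then 30 min donor, dark, room temperature), with excitation at 680 nm.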

Test [18] in a line: Cytotoxicity qHTS for assessment of Hepg2 cells membrane integrity screened against the NCATS CANVASS Library (AID 1347387). Summed up:
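LDH release read by fluorescence (560 nm ex/590 nm em) after CytoTox-ONE addition and 10 min RT; signal tracks lysed cells. HepG2, 2000 cells/well, plated overnight; compound 5 hr, 37C, 5% CO2, final 0.59 nM - 46 uM, 11 points.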

Test [19] in a line: Viability qHTS for inhibitors of the SERCaMP assay screened against the NCATS CANVASS Library (AID 1347400). Further: nearly all actives have a fitted effect of over 70% in size. Further: potency means the concentration at half of the fitted maximal effect. The method in brief:
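CellTiter-Glo luminescence readout after 48 h compound exposure (11-pnt qHTS series) of SH-SY5Y-GLuc SERCaMP MJH297 cells seeded at 1000 cells/well; bortezomib positive control.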

Test [20] is described as follows: G06 Cancer Cell Toxicity qHTS against the NCATS CANVASS Library (AID 1347368). Further: nearly all actives have a fitted effect of over 60% in size. Further: potency means the concentration at half of the fitted maximal effect. The method in brief: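 ATP luminescence (CellTiterGlo) readout of cytotoxicity. Canine G06 glioma cells, 500/well, 72 hr incubation at 37C with compounds; bortezomib titration served as control.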

The structures appear in SMILES notation. Records with an inconclusive call do not appear. Active and inactive are the calls of the source. The call rests on the fitted dose curve; in most records, active means well fitted curve in the direction sought with a large enough effect; inconclusive means small, poorly fitted or top-dose-only effect, or another doubt; inactive means no such curve, though single readings can be large; an effect the other way counts as inactive or inconclusive.

Nuclear receptor subfamily 1 group I member 3 (Homo sapiens), sequence (Q14994 whole entry, looked up): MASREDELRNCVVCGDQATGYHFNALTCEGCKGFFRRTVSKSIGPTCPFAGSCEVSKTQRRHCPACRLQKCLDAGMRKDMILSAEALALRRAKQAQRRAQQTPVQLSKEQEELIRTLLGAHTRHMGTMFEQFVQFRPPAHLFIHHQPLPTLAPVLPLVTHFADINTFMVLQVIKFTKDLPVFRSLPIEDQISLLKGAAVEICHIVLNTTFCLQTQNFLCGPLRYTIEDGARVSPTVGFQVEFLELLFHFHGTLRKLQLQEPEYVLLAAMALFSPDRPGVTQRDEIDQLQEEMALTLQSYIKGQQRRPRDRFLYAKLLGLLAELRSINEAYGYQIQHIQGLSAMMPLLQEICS
Luciferin 4-monooxygenase (Photinus pyralis), sequence (P08659 whole entry, looked up): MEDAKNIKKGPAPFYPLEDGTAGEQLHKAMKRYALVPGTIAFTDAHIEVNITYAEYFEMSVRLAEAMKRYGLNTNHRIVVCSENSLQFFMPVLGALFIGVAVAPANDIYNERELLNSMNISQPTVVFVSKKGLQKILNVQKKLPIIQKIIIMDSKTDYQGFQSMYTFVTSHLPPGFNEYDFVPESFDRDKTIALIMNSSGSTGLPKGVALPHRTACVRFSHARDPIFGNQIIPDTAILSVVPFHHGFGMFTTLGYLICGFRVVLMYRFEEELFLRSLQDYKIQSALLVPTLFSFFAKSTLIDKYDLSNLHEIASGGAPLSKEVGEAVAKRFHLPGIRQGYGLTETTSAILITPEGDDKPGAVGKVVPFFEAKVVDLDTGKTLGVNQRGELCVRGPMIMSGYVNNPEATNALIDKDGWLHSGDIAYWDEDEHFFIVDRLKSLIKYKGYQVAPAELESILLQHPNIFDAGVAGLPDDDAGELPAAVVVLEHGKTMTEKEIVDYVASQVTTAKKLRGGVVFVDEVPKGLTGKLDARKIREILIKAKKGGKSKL

In the case of `O=C1OC(CCO)c2cccc(O)c21` (stereo not given), the call in [1], in test [14], in test [17] and in test [18] was inactive. For the same compound, the Potency entry in test [2], in test [3], in test [4], in test [5], in [6] and in test [7] was “inactive” each time. The Potency result in test [8], in test [9], in test [10], in test [11], in test [12] and in [13] was “inactive” each time. The Potency result in test [15], in test [16] and in [19] was “inactive” each time.
Regarding `O=C(OC[C@H]1O[C@@H](OC(=O)c2cc(O)c(O)c(O)c2)[C@H](OC(=O)c2cc(O)c(O)c(O)c2)[C@@H](OC(=O)c2cc(O)c(O)c(O)c2)[C@@H]1OC(=O)c1cc(O)c(O)c(O)c1)c1cc(O)c(O)c(O)c1`, the result in test [1], in test [14], in test [17] and in [18] was inactive. For the same compound, the Potency entry in test [2], in test [3], in test [4], in test [8], in test [9] and in test [10] was “inactive” each time. The Potency entry in [11], in test [12], in test [13] and in test [16] was “inactive” throughout. In addition, the Potency is 23.5 µM (active) in test [20] and 34 µM (active) in test [19].
In the case of `Cc1cc(O)cc2c1C(=O)c1c(O)cc(O)cc1C2=O`, the outcome in test [1], in test [14], in [17] and in test [18] was inactive. Besides, the Potency result in test [2], in test [3], in test [4], in [5], in test [6] and in test [7] was “inactive” in each case. Further, the Potency entry in [8], in [20], in test [9], in test [10], in test [11] and in test [12] was “inactive” each time. Besides, the Potency result in [13], in [15], in test [16] and in test [19] was “inactive” each time.
Turning to `CC(C)=CCC[C@]1(C)[C@H]2CC(=O)[C@@]3(CO3)[C@@H]1C2`, the compound was classed as inactive in [1], in test [14], in [17] and in test [18]. The Potency entry in [2], in [3], in test [4], in test [5], in test [6] and in test [7] was “inactive” each time. The Potency entry in test [8], in test [20], in test [9], in test [10], in [11] and in [12] was “inactive” each time. Also, the Potency result in test [13], in test [15], in test [16] and in [19] was “inactive” throughout.
As for `O=Cc1ccc2n1C[C@]1(OC2)O[C@H](CO)[C@@H](O)[C@@H]1O`, the compound was classed as inactive in test [1], in test [14], in test [17] and in [18]. The Potency result in [2], in test [3], in test [4], in [5], in test [6] and in test [7] was “inactive” in each case. In addition, the Potency entry in test [8], in test [20], in test [9], in test [10], in test [11] and in [12] was “inactive” each time. The Potency result in test [13], in test [15], in test [16] and in test [19] was “inactive” throughout.
Regarding `O=Cc1ccc2n1C[C@]1(C[C@H](O)[C@@H](CO)O1)OC2`, the result in test [1], in test [14], in test [17] and in test [18] was inactive. Further, the Potency entry in test [2], in test [3], in test [4], in [5], in [6] and in [7] was “inactive” each time. Besides, the Potency result in test [8], in test [20], in test [9], in test [10], in test [11] and in [12] was “inactive” each time. The Potency entry in test [13], in test [15], in test [16] and in test [19] was “inactive” each time.

(Values after PubChem BioAssay (NCATS).)
